Screening results (PubChem BioAssay)
Hits are enriched below; roughly 9.2% of the tested compounds scored in any of these assays.
NPC1 prom act – NPC1 promoter activation. Huh7 NPC1 promoter luciferase reporter, 24 h. Potency, µM (top dose mostly 9.22 µM), most hits filed as activators. actives 2.4% (n = 320,000); note: nearly all actives have a fitted effect of over 60% in size
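In 1536-well qHTS, Huh7 cells harboring an NPC1 promoter–luciferase construct received compound for 24 h; activation was quantified by luminescence following luciferase reagent addition.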
ELG1 DNA repair – inhibitors of ELG1-dependent DNA repair in HEK293T cells; Potency, µM (top dose mostly 46.1 µM), hits mostly inhibitors; actives 2.3% (n = 330,000); HEK293T ELG1-luciferase reporter, luminescence, 16 h; DNA damage induced by 5-fluorouridine; note: nearly all actives have a fitted effect of over 55% in size
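Reporter activity after DNA damage by 5-fluorouridine is monitored. Compound-treated cells incubate 16 hr at 37 °C, then ONE-Glo is added for 30 min before luminescence reading.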
Rab9 promoter act – Rab9 promoter activation; Huh7 Rab9 promoter-luciferase reporter, luminescence, 24 h; Potency, µM (highest dose often 9.22 µM), hits mostly activators; actives 2.8% (n = 320,000); AID 485297; note: nearly all actives have a fitted effect of over 60% in size
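Using Huh7 cells stably transfected with Rab9 promoter–luciferase, compounds were incubated 24 h at 37 °C, 5% CO2; luciferase luminescence was read 10 min after reagent addition.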
FLuc counter – firefly luciferase modulation, counter-screen for miR-21 project. actives 6.9% (n = 360,000). AID 588342. purified FLuc, Km substrates, luminescence inhibition. P08659. Potency, µM (highest dose often 57.5 µM), hits mostly inhibitors; note: nearly all actives have a fitted effect of over 55% in size
Target sequence (P08659 whole entry, looked up): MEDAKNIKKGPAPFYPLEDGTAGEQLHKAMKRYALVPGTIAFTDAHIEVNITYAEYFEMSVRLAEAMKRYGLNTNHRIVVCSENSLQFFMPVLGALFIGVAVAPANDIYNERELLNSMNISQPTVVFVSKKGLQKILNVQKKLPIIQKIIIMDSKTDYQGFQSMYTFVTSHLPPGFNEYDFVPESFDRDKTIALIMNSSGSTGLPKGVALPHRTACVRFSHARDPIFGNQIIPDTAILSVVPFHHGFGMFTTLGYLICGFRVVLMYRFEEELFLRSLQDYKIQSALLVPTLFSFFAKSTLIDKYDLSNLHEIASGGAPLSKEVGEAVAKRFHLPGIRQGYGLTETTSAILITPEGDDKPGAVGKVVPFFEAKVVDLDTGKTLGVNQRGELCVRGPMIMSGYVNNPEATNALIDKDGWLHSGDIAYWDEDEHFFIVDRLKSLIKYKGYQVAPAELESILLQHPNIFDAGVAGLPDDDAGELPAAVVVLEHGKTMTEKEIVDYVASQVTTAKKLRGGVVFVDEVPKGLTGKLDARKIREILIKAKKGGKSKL
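Purified P. pyralis luciferase (10nM final) with 10uM D-luciferin and 10uM ATP (Km levels) in 50mM Tris acetate pH 7.5, 10mM Mg acetate, 0.01% Tween-20, 0.05% BSA; qHTS 6-point titration, ~60 µM downward; luminescence read.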
SMN2 splice up – increases expression of the SMN2 splice variant; HEK293 SMN2-luciferase splicing reporter, luminescence, 30-36 h; Potency, µM (series often up to 46.1 µM), most hits filed as activators; actives 2.8% (n = 210,000); AID 1458; note: nearly all actives have a fitted effect of over 55% in size
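HEK293 cells carry an SMN2 minigene-luciferase reporter in which exon 7 inclusion puts luciferase in frame. Cells were seeded at 2000 cells/well, attached for 10-12 hours, then exposed to compounds for 30-36 hours at 37C before ONE-Glo luminescence.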
ELG1 genotoxic – genotoxicity induction in ELG1-luciferase HEK293T cells | actives 1.3% (n = 330,000) | HEK293T ELG1-luciferase reporter, luminescence, 16 h | AID 504466 | Potency, µM (series often up to 46 µM), hits mostly activators; note: nearly all actives have a fitted effect of over 60% in size
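Luminescence read-out: rising ELG1-luciferase signal, reflecting elevated ELG1 protein under genetic stress, flags genotoxic compounds. Cells were treated for 16 hr at 37 °C before ONE-Glo detection.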
A number is an active result; 0 = inactive; ? = inconclusive; - = not tested or not shown; ! = not confirmed by another sample; [ ] = remark or other dose. Calls come from the whole dose curve; as a rule, active = well fitted curve in the direction sought with a large enough effect; inconclusive = small, poorly fitted or top-dose-only effect, or another doubt; inactive = no such curve, though single readings can be large; an effect the other way counts as inactive or inconclusive.

SMILES	NPC1 prom act	ELG1 DNA repair	Rab9 promoter act	FLuc counter	SMN2 splice up	ELG1 genotoxic
COc1ccc(-c2cn3c(C)c(C(=O)Nc4cccc(C)n4)sc3n2)cc1	0	?	0	12µM	?	0
Cc1ccc(S(=O)(=O)N2CCN(C(=O)COC(=O)CCOc3ccccc3C)CC2)c(C)c1	0	?	0	0	-	0
O=C(O)c1ccc(N/N=C/c2ccc(F)c(F)c2)cc1	0.316µM	?	0.316µM	1.69µM	1.41µM	5.17µM
CC(=O)Oc1ccc(-c2nc3ccccc3c(=O)o2)cc1	0	0	0	9.53µM	-	0
CCOc1ccccc1NC(=O)CCc1c(C)nc2c(c(C)nn2-c2ccccc2)c1C	-	-	-	0	0	-
Oc1ccc(NC(=S)N=Nc2c(O)[nH]c3ccc(Br)cc23)cc1	0	16µM	0	0	0	0
O=C(N/N=C/c1ccccc1C(F)(F)F)c1ccc2nc[nH]c2c1	?	?	?	?	-	0
O=C(Cn1cc(SCc2ccc(Cl)cc2)c2ccccc21)N1CCOCC1	0	?	0	23.9µM	?	0
CCc1ccc(-c2nc(CSCC(=O)NCc3ccc(C)cc3)c(C)o2)cc1	-	-	-	19µM	0	-
O=C(CN1C(=O)CC(c2ccccc2)=Nc2ccccc21)NCc1ccccc1	0	0	0	0	0	0
O=C(/C=C/c1cccc2ccccc12)N1CCOCC1	?	?	?	15.1µM	-	?
N#CCCN1CCN(C(=S)c2ccc(-c3cc(Cl)ccc3Cl)o2)CC1	0	0	0	0	0	0
CC(=O)Nc1ccc(C(=O)OCc2ccc(Br)cc2)cc1	0	0	0	0	0	0
COc1ccc(CNC(=O)c2cccn2-c2nnc(N3CCCC3)s2)c(OC)c1	-	-	-	0	-	-
CC(C)C(=O)NC(=S)Nc1sc2c(c1C(N)=O)CCCC2	?	?	?	9.5µM	?	?
Cc1ccc(C)c(CN2C(=O)c3ccccc3S(=O)c3ccc(C(=O)NCc4ccco4)cc32)c1 (stereo not drawn)	-	-	-	0	0	-
Oc1ccc(-c2csc(Nc3ncccn3)n2)c(O)c1	3.2µM	?	1.1µM	3µM	11µM	7.3µM
COc1cc(Nc2nc3ccccc3c3nnc(C)n23)cc(OC)c1	-	-	-	0	-	-
COc1cc(/C=C/c2ccc3cccc([N+](=O)[O-])c3n2)ccc1OCC(=O)O	0	0	0	1.9µM	0	0
CCOc1ccc(NC(=O)CCS(=O)(=O)c2ccc3c(c2)n(C)c(=O)c(=O)n3C)cc1	-	-	-	0	0	-
O=[N+]([O-])c1ccc(O)c(C2=NNC(c3ccccc3F)C2)c1 (stereo not drawn)	1µM	?	0.32µM	3.4µM	-	0
CCCCc1ccc(-c2nc(N)n[nH]2)cc1	3.2µM	?	1.6µM	6µM	6.3µM	?
CCCCC(=O)OCC(=O)c1[nH]c(C)c(C(C)=O)c1C	0	0	0	11µM	0	0
COc1cc(C)ccc1OCC(=O)OCC(=O)c1cc(C)n(CC2CCCO2)c1C (stereo not drawn)	0	0	0	?	-	0
CN(c1ncnc2c1c(-c1ccccc1)cn2-c1ccc(F)cc1)C1CCCCC1	-	-	-	0	-	-
SMILES	NPC1 prom act	ELG1 DNA repair	Rab9 promoter act	FLuc counter	SMN2 splice up	ELG1 genotoxic
O=C(CN1CCc2ccccc2C1)Nc1ccc(F)cc1	0	0	0	0	-	0
COc1cc2c(C#N)c(N3CCN(C)CC3)nc(N)c2c(N)n1	0	0	0	?	0	?
CCC(C)C(=O)Nc1nc2ccc(OC)cc2s1 (stereo not drawn)	2.5µM	?	2.5µM	12µM	-	?
COc1ccc(-c2nn(-c3ccccc3)cc2C(=O)NC(=S)N2CCOCC2)cc1OC	0	21µM	0	?	-	0
COc1ccc(S(=O)(=O)c2cnc(SCC(=O)Nc3cc(F)ccc3C)[nH]c2=O)cc1Cl	-	-	-	9.5µM	0	-
CC(=O)c1cccc(NC(=O)CSc2nc(=O)n(Cc3ccco3)c3c2CCC3)c1	-	-	-	0	-	-
CCOc1ccccc1NC(=O)c1cccc(S(=O)(=O)N(Cc2ccccc2)c2ccccc2OC)c1	0	0	0	0	0	0
CC1(C)CC(/C=C/c2ccccc2)=Nc2ccccc2N1	?	?	?	4.26µM	-	0
C/C(=N\O)c1ccc2[nH]ccc2c1	0	?	?	?	0	0
CCOCC(=O)Nc1cccc(-c2nc3cccnc3s2)c1C	0	0	0	17µM	-	0
O=C(O)c1ccc(N/N=C/c2cccc(F)c2)cc1	0.501µM	?	0.501µM	2.39µM	1µM	?
C/C(=N\NC(=O)c1nn(C)cc1Br)c1ccncc1	0	0	0	0	0	0
O=C(N/N=C/c1c[nH]c2ccccc12)c1cc(-c2ccccc2)n[nH]1	0	?	0	12µM	0	0
Cc1cc(C)c(S(=O)(=O)Nc2cc(SCC(=O)O)c(O)c3ccccc23)cc1C	0	0	0	?	0	0
CCOc1ccc(NC(=O)CSc2nc(-c3ccccc3)c3cc(OCC)ccc3n2)cc1	-	-	-	0	0	-
O=C(Nc1ccc(Cl)cc1)c1ccc2c(=O)n3c(nc2c1)CCCCC3	0	?	0	?	-	0
Nc1sc(-c2ccccc2)cc1C(=O)O	0	?	0	0	0	0
COc1ccc(-c2nc(CSCC(=O)NCc3ccc4c(c3)OCO4)c(C)o2)cc1OC	0	?	0	0	0	0
CSc1ccccc1NC(=O)CN(C)C(=O)Cc1c(F)cccc1Cl	0	0	0	0	-	0
Cc1ccc(N/C=C/C(=O)c2sc(-c3ccccc3)nc2C)cc1	0	?	0	6.01µM	0	0
Cc1ccccc1Nc1nc2ccccc2s1	3.5µM	?	2.5µM	4.8µM	11µM	?
COc1ccc(/C=N/n2c(-c3ccco3)nc3ccccc3c2=O)cc1	0	?	0	0	0	0
CCN1CCc2nc3sc(C(=O)c4ccc(F)cc4)c(N)c3cc2C1	-	-	-	0	-	-
O=C(NCc1csc(-c2cccs2)n1)c1ccccc1	?	?	0	?	-	0
c1ccc(-n2ncc3c(NCCCN4CCOCC4)ncnc32)cc1	3.16µM	?	3.98µM	23.9µM	?	?
SMILES	NPC1 prom act	ELG1 DNA repair	Rab9 promoter act	FLuc counter	SMN2 splice up	ELG1 genotoxic
CCOC(=O)Cn1c(=O)n(C2CCCCC2)c2nc(-c3ccc(Cl)cc3)nc(C(N)=O)c21	-	-	-	0	-	-
CCOc1ncccc1C(=O)NNC(=O)c1cccc(S(=O)(=O)N2CCOCC2)c1	-	0	-	-	-	0
CCCC(C(=O)O)N1C(=O)/C(=C/c2cccn2C)SC1=S (stereo not drawn)	0	0	0	0	0	0
Cc1nc2nc(-c3ccc(Cl)cc3)cn2nc1C	?	?	0.35µM	1.1µM	0.71µM	?
O=C(/C=C/c1ccccc1)c1ccc2c3c(cccc13)CC2	0	?	0	12µM	-	?
N#Cc1c(N)nc2c(c1N)CC(COc1ccccc1)O2 (stereo not drawn)	2.8µM	?	4.5µM	17µM	-	?
COc1ccc(NC(=O)/C=C/c2ccc(OC(F)F)cc2)cn1	0	?	0	12µM	-	0
